The source of these data is PubChem BioAssay (Tox21).

The nature of experiment [1]: qHTS assay for identifying genotoxic compounds that show differential cytotoxicity against isogenic chicken DT40 cell lines with known DNA damage response pathways - wild type cell line (AID 743012). Further: potency means the concentration at half of the fitted maximal effect; nearly all actives have a fitted effect of over 60% in size. The method in brief: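 Using parental DT40 (300 cells/well), compounds delivered in DMSO incubate 40 h at 37 C/5% CO2. CellTiter-Glo reagent then stands 30 min at room temperature, and luminescence gives cell viability.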

A short description of experiment [2]: qHTS assay for identifying genotoxic compounds that show differential cytotoxicity against isogenic chicken DT40 cell lines with known DNA damage response pathways - Rev3 mutant cell line (AID 743014). Further: potency means the concentration at half of the fitted maximal effect; nearly all actives have a fitted effect of over 55% in size.
Experiment [3] can be described thus: qHTS assay for identifying genotoxic compounds that show differential cytotoxicity against isogenic chicken DT40 cell lines with known DNA damage response pathways - Rad54/Ku70 mutant cell line (AID 743015). Further: potency means the concentration at half of the fitted maximal effect; nearly all actives have a fitted effect of over 60% in size.
A short description of experiment [4]: qHTS assay to identify small molecule antagonists of the androgen receptor (AR) signaling pathway - cell viability counter screen (AID 743033; further: nearly all actives have a fitted effect of over 45% in size; further: potency means the concentration at half of the fitted maximal effect).
A short description of experiment [5]: qHTS assay to identify small molecule antagonists of the thyroid receptor (TR) signaling pathway (AID 743065). Further: nearly all actives have a fitted effect of over 55% in size. Further: potency means the concentration at half of the fitted maximal effect. The method in brief:
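Antagonism measured as loss of luciferase signal in GH3 cells stably carrying a TRE-luciferase reporter, co-treated with compound and T3 (1 nM final) for 23.5 h at 37 C. Viability was read in the same well by CellTiter-Fluor.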

The subject of experiment [6] is thyroid hormone receptor (rat, GH3 cells). In words: qHTS assay to identify small molecule agonists of the thyroid receptor (TR) signaling pathway (AID 743066; calls by dose curve).
Experiment [7] addresses Estrogen receptor (Homo sapiens) (UniProt P03372). In words: qHTS assay to identify small molecule agonists of the estrogen receptor alpha (ER-alpha) signaling pathway (AID 743075; calls by dose curve;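 further: HEK293 GripTite cells with ER-alpha and UAS-driven beta-lactamase reporter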; further: potency means the concentration at half of the fitted maximal effect).
The target is the same in experiment [8]. In words: qHTS assay to identify small molecule agonists of the estrogen receptor alpha (ER-alpha) signaling pathway using the BG1 cell line (AID 743079). Further: nearly all actives have a fitted effect of over 20% in size. Further: potency means the concentration at half of the fitted maximal effect.
Experiment [9] is described as follows: qHTS assay to identify small molecule antagonists of the estrogen receptor alpha (ER-alpha) signaling pathway using the BG1 cell line (AID 743080; calls by dose curve;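 further: BG1 cells stimulated with 17beta-estradiol alongside compound; nearly all actives have a fitted effect of over 25% in size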; further: potency means the concentration at half of the fitted maximal effect). In outline:
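Endogenous full-length ER-alpha in BG1-Luc-4E2 cells drives a stably integrated 4×ERE luciferase gene; compounds were tested against 17beta-estradiol over 21.5 h, with luminescence and multiplexed viability fluorescence recorded.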

The nature of experiment [10]: qHTS assay to identify small molecule antagonists of the estrogen receptor alpha (ER-alpha) signaling pathway using the BG1 cell line - cell viability counter screen (AID 743081).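 Further: compound given together with 17beta-estradiol as the ER stimulus; nearly all actives have a fitted effect of over 45% in size.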 Further: potency means the concentration at half of the fitted maximal effect.
The nature of experiment [11]: qHTS assay to identify small molecule antagonists of the thyroid receptor (TR) signaling pathway - cell viability counter screen (AID 743064). Further: nearly all actives have a fitted effect of over 50% in size. Further: potency means the concentration at half of the fitted maximal effect. The method in brief:
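GH3.TRE-Luc rat pituitary cells dosed after 4 hr plating, co-stimulated with T3 at 1 nM final, incubated 23.5 h at 37 C. Viability measured in the same wells by CellTiter-Fluor fluorescence after 30 min further at 37 C.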

The target of experiment [12] is Estrogen receptor (Homo sapiens) (UniProt P03372). In words: qHTS assay to identify small molecule antagonists of the estrogen receptor alpha (ER-alpha) signaling pathway (AID 743069; active means well fitted curve in the direction sought with a large enough effect in the signal ratio in the repeat runs, not every such curve was filed as active; inconclusive means weak or mixed curves, or effect the other way; inactive means no such curve, though single readings can be large or run the other way; the % refers to the signal ratio; further: potency means the concentration at half of the fitted maximal effect). In outline:
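ER-alpha-UAS-bla GripTite HEK293 line; 2% charcoal-stripped FBS overnight; plated, 4 hr 37C/5% CO2; cpd in DMSO + 17beta-estradiol, 18 hr 37C; LiveBLAzer B/G FRET substrate 2 hr RT; fluorescence intensity.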

Experiment [13] is described as follows: qHTS assay to identify small molecule antagonists of the estrogen receptor alpha (ER-alpha) signaling pathway - cell viability counter screen (AID 743074; calls by dose curve;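 further: HEK293 cells carrying ER-alpha-UAS-bla reporter stimulated with 17beta-estradiol; nearly all actives have a fitted effect of over 45% in size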; further: potency means the concentration at half of the fitted maximal effect).
In experiment [14] the target is Aromatase (Homo sapiens) (UniProt P11511). Put plainly: qHTS assay to identify aromatase inhibitors (AID 743083). Further: nearly all actives have a fitted effect of over 55% in size. Further: potency means the concentration at half of the fitted maximal effect.
Sequence of Aromatase (Homo sapiens) (P11511 whole entry, looked up): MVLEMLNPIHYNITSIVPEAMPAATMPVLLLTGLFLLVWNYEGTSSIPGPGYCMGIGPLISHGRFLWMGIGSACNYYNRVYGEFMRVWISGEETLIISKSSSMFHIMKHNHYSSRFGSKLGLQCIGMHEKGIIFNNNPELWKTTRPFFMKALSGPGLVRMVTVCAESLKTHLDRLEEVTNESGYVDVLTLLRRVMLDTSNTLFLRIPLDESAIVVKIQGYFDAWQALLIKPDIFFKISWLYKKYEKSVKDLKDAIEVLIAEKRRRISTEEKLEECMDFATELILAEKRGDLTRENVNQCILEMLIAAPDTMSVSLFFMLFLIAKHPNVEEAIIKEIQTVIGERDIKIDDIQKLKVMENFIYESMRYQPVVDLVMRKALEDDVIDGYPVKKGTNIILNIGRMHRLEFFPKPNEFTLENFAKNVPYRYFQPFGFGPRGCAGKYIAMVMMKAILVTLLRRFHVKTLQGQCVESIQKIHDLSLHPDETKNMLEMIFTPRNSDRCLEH
Experiment [15] can be described thus: qHTS assay to identify small molecule antagonists of the androgen receptor (AR) signaling pathway using the MDA cell line - cell viability counter screen (AID 743041; further: nearly all actives have a fitted effect of over 45% in size; further: potency means the concentration at half of the fitted maximal effect). In outline: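 Cells were plated at 3,000 per well and left 5 h. Compounds in DMSO were then pinned in, followed by R1881. After 16 h at 37C, CellTiter-Fluor fluorescence gave viability.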
Experiment [16] deals with Androgen receptor (Homo sapiens) (UniProt P10275). Put plainly: qHTS assay to identify small molecule agonists of the androgen receptor (AR) signaling pathway (AID 743036; active means well fitted activation curve with a large enough effect in the signal ratio in the repeat runs, with a control signal flat, not every such curve was filed as active; inconclusive means weak or mixed curves, or effect the other way; inactive means no such curve, though single readings can be large or run the other way; the % refers to the signal ratio). In outline:
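AR-UAS-bla HEK293 cells, plated 4 h before dosing, were treated with compound for 16 h at 37C. beta-Lactamase reporter read after 2 h with LiveBLAzer B/G FRET substrate at room temperature.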

The target is the same in experiment [17]. In words: qHTS assay to identify small molecule agonists of the androgen receptor (AR) signaling pathway using the MDA cell line (AID 743040; further: nearly all actives have a fitted effect of over 20% in size). In outline: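 Cells plated, 5 h at 37C/0% CO2; compound or DMSO pinned; 16 h at 37C; ONE-Glo added; luminescence measured after 30 min at room temperature. Reporter line: MDA-kb2 with MMTV-luciferase responsive to AR and GR.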

Experiment [18] shares this target. Put plainly: qHTS assay to identify small molecule antagonists of the androgen receptor (AR) signaling pathway using the MDA cell line (AID 743042; further: nearly all actives have a fitted effect of over 55% in size; further: potency means the concentration at half of the fitted maximal effect). The method in brief: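 Antagonist mode: compounds plus R1881 agonist added to MDA-kb2 AR-luc cells, incubated 16 h at 37C. Luciferase reporter luminescence quantified, with multiplexed CellTiter-Fluor readout for cell viability.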

The target is the same in experiment [19]. In words: qHTS assay to identify small molecule antagonists of the androgen receptor (AR) signaling pathway (AID 743035; active means well fitted inhibition curve with a large enough effect in the signal ratio in the repeat runs, not every such curve was filed as active; inconclusive means weak or mixed curves, or effect the other way; inactive means no such curve, though single readings can be large or run the other way; the % refers to the signal ratio; further: potency means the concentration at half of the fitted maximal effect). In outline: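 Using qHTS, AR-UAS-bla GripTite HEK293 cells received compound, then R1881, and were cultured 16 h at 37C/5% CO2 before a 2 h room-temperature LiveBLAzer B/G FRET substrate step and fluorescence measurement.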

The source made the active and inactive calls. Unless noted, the call rests on the fitted dose curve; in most records, active means well fitted curve in the direction sought with a large enough effect in the repeat runs; inconclusive means weak or mixed curves; inactive means no such curve, though single readings can be large; an effect the other way counts as inactive or inconclusive.

Sequence of Androgen receptor (Homo sapiens) (P10275 whole entry, looked up): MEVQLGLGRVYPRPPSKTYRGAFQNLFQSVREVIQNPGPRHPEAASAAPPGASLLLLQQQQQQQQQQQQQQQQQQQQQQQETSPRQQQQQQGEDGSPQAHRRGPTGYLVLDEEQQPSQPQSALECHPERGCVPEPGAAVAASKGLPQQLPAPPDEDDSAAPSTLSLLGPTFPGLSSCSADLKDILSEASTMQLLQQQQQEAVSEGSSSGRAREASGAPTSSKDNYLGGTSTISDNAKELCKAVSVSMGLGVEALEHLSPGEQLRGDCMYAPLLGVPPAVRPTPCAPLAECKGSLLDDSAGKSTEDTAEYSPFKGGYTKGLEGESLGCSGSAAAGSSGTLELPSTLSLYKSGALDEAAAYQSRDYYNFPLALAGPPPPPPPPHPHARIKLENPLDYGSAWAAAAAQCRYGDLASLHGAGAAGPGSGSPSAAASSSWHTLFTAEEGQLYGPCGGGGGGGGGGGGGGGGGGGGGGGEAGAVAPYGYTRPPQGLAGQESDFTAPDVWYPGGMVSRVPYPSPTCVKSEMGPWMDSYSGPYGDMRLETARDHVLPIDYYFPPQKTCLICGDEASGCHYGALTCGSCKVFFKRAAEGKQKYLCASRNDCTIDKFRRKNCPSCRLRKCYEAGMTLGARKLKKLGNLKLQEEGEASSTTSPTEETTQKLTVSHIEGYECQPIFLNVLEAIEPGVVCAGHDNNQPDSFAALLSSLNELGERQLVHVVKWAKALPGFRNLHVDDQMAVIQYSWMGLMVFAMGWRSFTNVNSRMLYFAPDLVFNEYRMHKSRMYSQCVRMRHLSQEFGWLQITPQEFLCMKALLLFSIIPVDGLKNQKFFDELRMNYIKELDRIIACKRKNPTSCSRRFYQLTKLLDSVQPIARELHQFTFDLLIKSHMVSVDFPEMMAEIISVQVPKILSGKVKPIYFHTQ
Sequence of Estrogen receptor (Homo sapiens) (P03372 whole entry, looked up): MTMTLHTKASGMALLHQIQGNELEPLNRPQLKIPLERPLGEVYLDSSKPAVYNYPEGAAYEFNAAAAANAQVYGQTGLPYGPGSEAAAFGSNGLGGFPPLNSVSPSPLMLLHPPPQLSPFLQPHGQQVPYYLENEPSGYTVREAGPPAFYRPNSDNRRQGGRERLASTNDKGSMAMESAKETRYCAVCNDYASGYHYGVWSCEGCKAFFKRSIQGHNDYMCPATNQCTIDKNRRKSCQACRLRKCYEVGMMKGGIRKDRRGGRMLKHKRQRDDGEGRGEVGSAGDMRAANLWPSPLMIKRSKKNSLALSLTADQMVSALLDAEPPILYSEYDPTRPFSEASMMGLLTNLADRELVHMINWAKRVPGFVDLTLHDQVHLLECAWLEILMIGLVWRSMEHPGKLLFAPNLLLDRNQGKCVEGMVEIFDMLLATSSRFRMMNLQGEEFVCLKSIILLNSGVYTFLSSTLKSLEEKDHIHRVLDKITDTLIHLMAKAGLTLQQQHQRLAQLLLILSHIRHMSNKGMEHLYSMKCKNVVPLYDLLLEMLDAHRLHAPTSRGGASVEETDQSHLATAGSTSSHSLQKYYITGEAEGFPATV

Turning to `Cc1cc(SCc2sc(-c3ccc(C(F)(F)F)c(F)c3)nc2C)ccc1OCC(=O)O`, the Potency was 54.5 µM (active) in experiment [1]; 34.4 µM (active) in experiment [2]; 54.5 µM (active) in [3]; 38.9 µM (active) in experiment [4]; 61.1 µM (active) in [5]. Also, the compound was called inactive in experiment [6]. Also, the Potency result in [7], in experiment [8], in experiment [9] and in experiment [10] was “inactive” throughout.

Regarding `O=c1ssc(Cl)c1Cl`, the Potency is 3.44 µM (active) in experiment [1]; 2.17 µM (active) in experiment [2]; 3.44 µM (active) in experiment [3]; 43.6 µM (active) in experiment [4]; 48.6 µM (active) in [11]; 27.3 µM (active) in [5]. For the same compound, the Potency in experiment [14] was 15.4 µM (active). In addition, the outcome in [6] was inactive. For the same compound, the Potency entry in experiment [12], in experiment [13], in [8] and in experiment [9] was “inactive” each time.

`CC(C)(C)C(O)/C(=C\c1ccc(Cl)cc1Cl)n1cncn1` (configuration not stated): the Potency in experiment [1] was 18.6 µM (active); in experiment [2] it was 18.6 µM (active); in [3], 18.6 µM (active); in experiment [11], 83 µM (active); in experiment [5], 74 µM (active); in [12] it was 59.3 µM [inhibitor] (active). The Potency in [9] is 74 µM (active); in experiment [14] it was 58.7 µM (active). Also, the Potency entry in experiment [13], in experiment [7] and in experiment [10] was “inactive” throughout.

As for `O=S(=O)(c1ccc(Cl)cc1)c1ccc(Cl)cc1`, the Potency is 24.6 µM (active) in experiment [1], 44.8 µM (active) in [2], 52.8 µM (active) in experiment [3] and 24.6 µM (active) in experiment [9]. Besides, the Potency entry in experiment [15], in experiment [5], in [7] and in experiment [10] was “inactive” each time. The compound was classed as inactive in experiment [6].

Turning to `CCCCCCCCc1ccc(O)cc1`, the Potency is 21.8 µM (active) in [1]; 25.2 µM (active) in experiment [3]; 46.1 µM (active) in experiment [11]; 30.6 µM (active) in experiment [5]; 31.7 µM (active) in experiment [14]. The Potency entry in experiment [16], in experiment [17], in [18] and in [10] was “inactive” throughout. Further, the compound was classed as inactive in experiment [6].

With `O=C(CCl)Nc1ccccc1`, the Potency was 10.9 µM (active) in [1]; 10.9 µM (active) in experiment [2]; 5.45 µM (active) in [3]; 15.5 µM (active) in [19]; 27.3 µM (active) in [18]; 24.3 µM (active) in [11]. Besides, the Potency in experiment [5] is 24.3 µM (active); in [14], 43.3 µM (active). For the same compound, the Potency result in experiment [16], in [17] and in [7] was “inactive” in each case.

Turning to `CCc1nn(C)c(C(=O)NCc2ccc(C(C)(C)C)cc2)c1Cl`, the Potency was 0.077 µM (active) in experiment [1]; 0.0863 µM (active) in experiment [2]; 0.0545 µM (active) in experiment [3]; 0.195 µM (active) in [4]; 0.0863 µM (active) in [15]; 0.77 µM (active) in [5]. Also, the Potency in experiment [9] is 0.0243 µM (active); in experiment [10] it was 30.6 µM (active); in [14], 61.1 µM (active).

Take `O=CC(Br)(Br)Br`: the Potency in experiment [2] was 24.3 µM (active); in experiment [4], 21.8 µM (active); in experiment [11], 19.3 µM (active); in [5], 19.3 µM (active); in experiment [7] it was 21.8 µM [inconclusive] (active); in experiment [14], 10.8 µM (active). Also, the Potency result in [15] and in experiment [10] was “inactive” each time. The compound was called inactive in [6].

`C[C@]12CC[C@H]3[C@@H](CCC4=CC(=O)CC[C@@]43C)[C@@H]1CC[C@@H]2O`: the Potency in experiment [1] is 54.1 µM (active); in experiment [2], 30.4 µM (active); in experiment [5], 30.4 µM (active). Besides, the Potency entry in experiment [4], in experiment [15], in experiment [11], in experiment [13], in experiment [9] and in experiment [10] was “inactive” each time. The Potency result in experiment [14] was “inactive”. Further, the call in [6] was inactive.

Consider `CN(C)S(=O)(=O)N(SC(F)(Cl)Cl)c1ccccc1`, for which the Potency was 0.109 µM (active) in experiment [1]; 0.154 µM (active) in [2]; 0.109 µM (active) in experiment [3]; 3.47 µM (active) in [4]; 24.3 µM (active) in experiment [15]; 1.22 µM (active) in [11]. Besides, the Potency in [5] is 1.22 µM (active); in experiment [14], 3.44 µM (active).

For the compound `CC(=O)/C=C/c1ccc2c(c1)OCO2`, the Potency in experiment [2] is 68.9 µM (active); in experiment [3], 61.4 µM (active); in experiment [19], 12.4 µM (active); in experiment [18], 61.4 µM (active). Moreover, the Potency result in experiment [4], in experiment [17], in [15], in [13], in experiment [7] and in [8] was “inactive” in each case. In addition, the Potency result in experiment [10] and in experiment [14] was “inactive” throughout. Also, in experiment [6], the outcome was inactive.

In the case of `CCCCCCCCCCCCBr`, the Potency in [1] was 27.3 µM (active); in experiment [2], 13.7 µM (active); in experiment [3], 30.6 µM (active). Further, the Potency result in experiment [11], in experiment [12], in [7], in [8], in [9] and in experiment [10] was “inactive” in each case. Further, the call in experiment [6] was inactive.

On to `N#CCCC(Br)(C#N)CBr` (configuration not stated), for which the Potency was 4.33 µM (active) in [1]; 6.11 µM (active) in experiment [2]; 7.7 µM (active) in experiment [3]; 24.5 µM (active) in experiment [4]; 15.4 µM (active) in experiment [11]; 13.7 µM (active) in [5]. Besides, in experiment [14], the Potency was 24.3 µM (active). In addition, the result in [6] was inactive. Besides, the Potency result in experiment [12], in experiment [13], in experiment [7], in experiment [8], in experiment [9] and in experiment [10] was “inactive” throughout.

As to `O=C(CCl)C(Cl)Cl`, the Potency in [1] was 5.5 µM (active); in experiment [2], 0.692 µM (active); in experiment [3] it was 4.9 µM (active); in experiment [4], 6.22 µM (active); in [11] it was 8.71 µM (active); in [5] it was 12.3 µM (active). The Potency in experiment [13] was 39.3 µM (active); in experiment [7], 13.9 µM [inconclusive] (active); in [8], 24.6 µM (active); in [14], 8.71 µM (active).
